KKLEB tox = cytotoxicity in KKLEB CF airway cells, primary screen, cytotoxicity control for CF NF-kB inhibitor project, cell-based, uHTS, fluorescence assay plates; KKLEB CF airway cells viability, ATPlite luminescence, overnight; stronger effect = lower value; cells stimulated with P. aeruginosa culture filtrate; activity change (cytotoxicity), % at 5 µM; 0.36% of 360,000 active; AID 602141, 2011;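 active means corrected activity change at or below -50% at 5 µM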
hiPSC survival = enhancers of single-cell hiPSC survival, primary screen, ATPlite luminescence; AID 602274, 2012; survival enhancement, % at 20 µM; 0.044% of 360,000 active; 100% = ROCK inhibitor wells, 0% = DMSO; in the data active means survival enhancement above about 18%;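 further: cells exposed to compounds for 16 hours before the ATP read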
CF NFkB block = inhibitors of PAF-induced NF-kB signaling, primary screen, cell-based, GFP fluorescence, uHTS. 0.86% of 360,000 active. KKLEB NF-kB-GFP reporter, GFP fluorescence overnight. AID 588850, 2011. inhibition, % at 5 µM;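 active means at least 50% inhibition at 5 µM, scaled per plate between neutral and stimulator controls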;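 further: PAF is a Pseudomonas aeruginosa culture filtrate used as stimulus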
HIF-2a inh = HIF-2a reporter inhibitors, primary screen, luminescence, 786-0 RCC cells. 786-0 RCC cells HIF-2a reporter, luciferase luminescence, overnight. inhibition, % at 18.8 µM. 0.72% of 360,000 active. AID 624352, 2012;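 active means inhibition of the luminescence signal of 40% or more relative to plate controls, in a single-dose primary screen at 18.75 µM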
LGR2 antag = inhibitors of bursicon-induced LGR2 CRE-luciferase signal, primary screen, cell-based, HEK293, CRE-luciferase reporter, bursicon stimulation; AID 720647, 2013; inhibition, % at 9.99 µM; bursicon-stimulated, 4 h; Drosophila bursicon receptor LGR2 (rickets); 0.35% of 380,000 active;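 active means drop in luminescence signal, shown as inhibition above about 50% in the replicate tests, limit read from the data, passing the limit was not always enough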;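 further: agonist challenge used bursicon conditioned medium at about half maximal strength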
TWEAK Fn14 block = inhibitors of TWEAK-Fn14 signaling, primary screen, luciferase reporter cells, uHTS | TWEAK-stimulated Fn14 reporter cells, luciferase luminescence, 8 h | inhibition, % at 10 µM | 2% of 360,000 active; in the data active means inhibition above about 50%
A number is an active result; i = inactive; nt = no result shown. Sampled rows, rich in hits. Any-hit rate of the full collection: about 2.3%.

SMILES | KKLEB tox | hiPSC survival | CF NFkB block | HIF-2a inh | LGR2 antag | TWEAK Fn14 block
O=C(Nc1cccn(Cc2c(Cl)cccc2Cl)c1=O)c1ccc(Cl)cc1Cl | i | i | i | i | nt | 64
Cc1ccc(C(=O)OCc2cc(=O)n3ccsc3n2)s1 | i | 18.5 | i | i | i | i
CCOC(=O)c1ccc(NC(=S)Nc2ccc(C)cc2)cc1 | i | i | i | i | nt | i
Cc1cc(C(C)(C)C)cc(S(=O)(=O)Nc2cccc(C(=O)O)c2)c1C | i | i | i | i | i | i
Cc1cc(C)nc(OC(C(=O)O)C(OCCc2ccccc2)(c2ccc(F)cc2)c2ccc(F)cc2)n1 (configuration not stated) | i | i | i | i | i | i
O=[N+]([O-])c1ccc(NN=Cc2ccc(O)cc2O)nc1 | i | i | i | i | i | i
COCCn1c(C)cc(C(=O)COC(=O)c2ccc(Cl)c(S(N)(=O)=O)c2)c1C | i | i | i | i | i | 72
CO[C@H]1CN(C)C(=O)c2cc(NC(=O)C3CCCC3)ccc2OC[C@H](C)N(S(C)(=O)=O)C[C@H]1C | nt | nt | nt | nt | i | nt
O=C(Nc1cccc(Cl)c1)Nc1ccnc(-c2cccnc2)n1 | i | i | i | i | i | 53
Cc1cc(C)c(O)c(NC(=S)NC(=O)Cc2ccccc2)c1 | i | i | i | i | i | 72
COCC(=O)N1CCC(Oc2ccc(C(=O)NCCc3ncccc3C)cc2)CC1 | i | i | i | i | i | i
C[C@@H]1CCCCO[C@H](CN(C)CC2CCCCC2)[C@H](C)CN([C@@H](C)CO)C(=O)c2cc(NS(=O)(=O)c3ccc(Cl)cc3)ccc2O1 | nt | nt | nt | nt | i | nt
O=C(CCCSc1nc2ccccc2[nH]1)N1CCN(c2ccc([N+](=O)[O-])cc2)CC1 | i | i | i | i | nt | 50
Cn1cnc(S(=O)(=O)N[C@H]2C=C[C@@H](CC(=O)Nc3ccc(-c4ccccc4)cc3)O[C@H]2CO)c1 | nt | nt | nt | nt | i | nt
O=S(=O)(Nc1ccccc1)c1cccc2nsnc12 | i | i | i | i | i | i
CC1CCN(C(=O)c2ccc(S(=O)(=O)Cc3cccc(F)c3)c([N+](=O)[O-])c2)CC1 | i | i | i | i | i | 66
CCn1cc(S(=O)(=O)Nc2ccc3c(c2)OCCO3)cn1 | i | i | i | i | i | 88
Cc1ccc(S(=O)(=O)N2C[C@H]3n4c(=O)ccc(=O)n4C[C@H](OC(=O)NCc4ccccc4)[C@@]3(O)C2)cc1 | i | i | i | i | i | i
S=C(NN=C1C2CC3CC(C2)CC1C3)Nc1ccccc1 | i | i | i | i | nt | 94
Cc1ccc2[nH]c3c(N4CCN(Cc5ccccc5)CC4)ncnc3c2c1 | i | i | i | i | nt | 103
COc1cccc(S(=O)(=O)Nc2ccc3c(c2)OC[C@@H](C)NC[C@@H](C)[C@@H](OC)CN(C)C3=O)c1 | nt | nt | nt | nt | i | nt
Cc1cc(C)c[n+](CC(=O)c2ccccc2)c1 | i | i | i | i | i | i
COc1cccc(N=Nc2ccc3ccccc3c2O)c1 | i | i | i | i | i | 75
Cc1ccc(-c2ccc([C@H]3[C@H](CO)N4CCCCN(C(=O)Nc5cccc(F)c5)C[C@@H]34)cc2)cc1 | nt | nt | nt | nt | i | nt
Cc1ccc(-n2nc3c([n+]2[O-])CCc2c-3no[n+]2[O-])cc1 | i | i | i | i | nt | 57
SMILES | KKLEB tox | hiPSC survival | CF NFkB block | HIF-2a inh | LGR2 antag | TWEAK Fn14 block
O=C(NC(=S)Nc1nc2c(s1)CCCC2)c1ccccc1 | -52 | i | i | i | nt | i
COc1cc(NC(=O)c2cccs2)c(C(=O)OCC(=O)NC(=O)NC(C)(C)C)cc1OC | i | i | i | i | nt | i
COc1ccc(CCNC(=O)c2cc3c(=O)n4ccccc4nc3n(Cc3ccco3)c2=N)cc1OC | i | i | i | i | i | 96
O=C(O)c1ccc(-c2noc(-c3ccccc3F)n2)cc1 | i | i | i | i | i | 52
CCc1ccc(-c2cc(C(=O)N/N=C/c3c[nH]c4ccccc34)[nH]n2)cc1 | i | i | i | i | nt | 58.6
CCOc1ccc(-c2nnc(-c3ccccc3)o2)cc1 | i | i | i | i | nt | 81
Nc1nnc(CCS(=O)(=O)c2cc(Cl)ccc2Cl)s1 | i | i | i | i | nt | i
CN(C)S(=O)(=O)c1cccc(NC(=S)NC23CC4CC(CC(C4)C2)C3)c1 | i | i | i | i | i | 62
CN1CCN(C(=O)C[C@@H]2CC[C@@H]3[C@@H](COc4ccc(NC(=O)C5CCCCC5)cc4C(=O)N3C)O2)CC1 | nt | nt | nt | nt | i | nt
CC(C)c1nnc(NC(=O)CCS(=O)(=O)c2nc(-c3cccs3)cc(C(F)(F)F)n2)s1 | i | i | 95 | i | nt | 62
CCN1/C(=C/c2ccc3cc(C)ccc3[n+]2CC)Sc2ccccc21 | i | i | i | 74.9 | i | 72.1
CC=Cc1ccc2n(c1=O)C[C@@H]1[C@@H](CO)[C@H](C(=O)Nc3ccc(-c4ccccc4)cc3)[C@H]2N1C(C)=O (mixture of isomers) | nt | nt | nt | nt | i | nt
CN(C)c1ccc2nc3ccc(=[N+](C)C)cc-3sc2c1 | i | i | 79 | i | nt | i
Cc1cccc(Sc2ccc([N+](=O)[O-])cc2[N+](=O)[O-])n1 | i | i | i | i | i | i
COc1ccc2c3c(n(C)c2c1)[C@@H](CO)N(C(=O)C1CCCC1)CC31CCN(CC2CCCC2)CC1 | nt | nt | nt | nt | i | nt
CC(=O)Nc1ccc(NC(=O)c2ccc(N(C)S(=O)(=O)c3ccc(C)cc3)cc2)cc1 | i | i | i | i | i | i
CCN(CC)CC(C)CNC(=O)CC(C(=O)N1CCc2ccccc21)n1ccnc1 (configuration not stated) | i | i | i | i | i | 56
O=C(c1ccc(S(=O)(=O)Cc2cc(F)ccc2F)c([N+](=O)[O-])c1)N1CCCC1 | i | i | i | i | i | i
Cc1c(C)c2ccc(OCC(=O)Nc3ccccn3)cc2oc1=O | i | i | i | i | i | 81.7
O=C(N/N=C/c1sc(=O)n(Cc2ccc(Br)cc2)c1Cl)c1ccco1 | -75.2 | i | 64.5 | i | i | i
COc1cc2c(oc(=O)c3cc(C)cc(OC)c32)c2c(C3OC(C)C(O)C(C)(O)C3O)ccc(O)c12 (configuration not stated) | i | i | i | 58 | i | i
Cc1ccc(NC(=O)N2CCCC2C(=O)Nc2ccc(-n3cnnn3)c(C)c2)cc1 (configuration not stated) | i | i | i | i | i | i
CCN(CC)c1ccc(C=Nc2cccc(S(=O)(=O)N3CCOCC3)c2)c(O)c1 | i | i | i | i | i | i
COCCn1c(SCC(=O)Nc2ccc(F)cc2)nc2c(oc3ccccc32)c1=O | -54.2 | i | i | i | i | i
Cc1ccc(NC(=O)/C(C#N)=C/c2cc(C)n(-c3ccc(N4CCOCC4)c([N+](=O)[O-])c3)c2C)c(C)c1 | i | i | i | i | i | 54
O=C(NCCCc1ccccc1)c1cccc(NC(=O)C2CCCCC2)c1 | i | i | i | i | i | 54.1

Source: PubChem (several laboratories)
